# Test results reported in the supplement of paper PMC6897291.
# What was measured:
# RIVA [1] = assay: growth inhibition by drug plus 177Lu-lilotomab satetraxetan (1 - RLU/untreated control) (fraction); higher = stronger inhibition; settings: 177Lu-lilotomab satetraxetan 0.5 ug/ml
# Method in brief: (§1)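 Compound doses on the pre-printed Selleck Cambridge Cancer Compound library plates were 10/100 nM for RIVA cells and 10/1,000 nM for U-2932 cells, seeded at 3,000 cells/well. Before seeding, cells were washed after 18 h with or without a radiolabelled anti-CD37 antibody conjugate (~600 MBq/mg; 0.5 µg/ml RIVA, 1 µg/ml U-2932). Growth inhibition was derived from RealTime-Glo luminescence relative to untreated no-drug control wells. Readings were taken daily starting on day 3, each after 1 h at 37°C, and each well's RLU was divided by the mean of 48 such wells per plate and subtracted from 1.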
# U-2932 [2] = assay: growth inhibition by drug alone (1 - RLU/untreated control) (fraction); higher = stronger inhibition; settings: 177Lu-lilotomab satetraxetan 0 ug/ml
# Method in brief: as §1
# RIVA [3] = assay: as above; settings: 177Lu-lilotomab satetraxetan 0 ug/ml
# Method in brief: as §1
# U-2932 [4] = assay: growth inhibition by drug plus 177Lu-lilotomab satetraxetan (1 - RLU/untreated control) (fraction); higher = stronger inhibition; settings: 177Lu-lilotomab satetraxetan 1 ug/ml
# Method in brief: as §1
Structure (SMILES),"growth inhibition by drug plus 177Lu-lilotomab satetraxetan (RIVA [1]; 100 nM, time (day): 5)","growth inhibition by drug plus 177Lu-lilotomab satetraxetan (RIVA [1]; 100 nM, time (day): 6)","growth inhibition by drug alone (U-2932 [2]; 10 nM, time (day): 3)","growth inhibition by drug alone (U-2932 [2]; 10 nM, time (day): 4)","growth inhibition by drug alone (U-2932 [2]; 10 nM, time (day): 5)","growth inhibition by drug alone (U-2932 [2]; 10 nM, time (day): 6)","growth inhibition by drug alone (U-2932 [2]; 1000 nM, time (day): 3)","growth inhibition by drug alone (U-2932 [2]; 1000 nM, time (day): 4)","growth inhibition by drug alone (U-2932 [2]; 1000 nM, time (day): 5)","growth inhibition by drug alone (U-2932 [2]; 1000 nM, time (day): 6)","growth inhibition by drug alone (RIVA [3]; 10 nM, time (day): 3)","growth inhibition by drug alone (RIVA [3]; 10 nM, time (day): 4)","growth inhibition by drug alone (RIVA [3]; 10 nM, time (day): 5)","growth inhibition by drug alone (RIVA [3]; 10 nM, time (day): 6)","growth inhibition by drug alone (RIVA [3]; 100 nM, time (day): 3)","growth inhibition by drug alone (RIVA [3]; 100 nM, time (day): 4)","growth inhibition by drug alone (RIVA [3]; 100 nM, time (day): 5)","growth inhibition by drug alone (RIVA [3]; 100 nM, time (day): 6)","growth inhibition by drug plus 177Lu-lilotomab satetraxetan (U-2932 [4]; 10 nM, time (day): 3)","growth inhibition by drug plus 177Lu-lilotomab satetraxetan (U-2932 [4]; 10 nM, time (day): 4)","growth inhibition by drug plus 177Lu-lilotomab satetraxetan (U-2932 [4]; 10 nM, time (day): 5)","growth inhibition by drug plus 177Lu-lilotomab satetraxetan (U-2932 [4]; 10 nM, time (day): 6)","growth inhibition by drug plus 177Lu-lilotomab satetraxetan (U-2932 [4]; 1000 nM, time (day): 3)","growth inhibition by drug plus 177Lu-lilotomab satetraxetan (U-2932 [4]; 1000 nM, time (day): 4)","growth inhibition by drug plus 177Lu-lilotomab satetraxetan (U-2932 [4]; 1000 nM, time (day): 5)","growth inhibition by drug plus 177Lu-lilotomab satetraxetan (U-2932 [4]; 1000 nM, time (day): 6)","growth inhibition by drug plus 177Lu-lilotomab satetraxetan (RIVA [1]; 10 nM, time (day): 3)","growth inhibition by drug plus 177Lu-lilotomab satetraxetan (RIVA [1]; 10 nM, time (day): 4)","growth inhibition by drug plus 177Lu-lilotomab satetraxetan (RIVA [1]; 10 nM, time (day): 5)","growth inhibition by drug plus 177Lu-lilotomab satetraxetan (RIVA [1]; 10 nM, time (day): 6)","growth inhibition by drug plus 177Lu-lilotomab satetraxetan (RIVA [1]; 100 nM, time (day): 3)","growth inhibition by drug plus 177Lu-lilotomab satetraxetan (RIVA [1]; 100 nM, time (day): 4)"
O=C(O)CCc1ccc(NCc2cccc(Oc3ccccc3)c2)cc1,0.552,0.561,–,–,–,–,–,–,–,–,–,–,–,–,–,–,–,–,–,–,–,–,–,–,–,–,–,–,–,–,–,–
COc1cc(Nc2c(C#N)cnc3cc(OCCCN4CCN(C)CC4)c(OC)cc23)c(Cl)cc1Cl [Bosutinib (SKI-606)],–,–,0.086,0.0525,-0.0862,-0.0345,0.264,0.239,0.19,0.239,-0.0137,-0.0501,-0.131,-0.404,-0.377,-0.355,-0.406,-0.598,0.0416,0.085,0.124,0.135,0.333,0.281,0.33,0.431,–,–,–,–,–,–
O=C1CN2Cc3c(ccc(Cl)c3Cl)N=C2N1 [Anagrelide],0.625,0.631,0.0875,0.0814,0.0131,-0.134,0.102,0.0873,-0.0302,-0.00421,-0.0185,0.0438,-0.0392,-0.302,-0.0533,0.019,0.0156,-0.0326,0.101,0.141,0.208,0.23,0.0939,0.117,0.178,0.243,0.547,0.616,0.633,0.635,0.54,0.612
CN1C(=O)C(Cc2c[nH]c3ccccc23)NC1=S (stereo not drawn) [Necrostatin-1],0.476,0.476,0.00216,-0.00946,-0.022,-0.0551,-0.0606,-0.0746,-0.132,-0.0624,-0.0747,-0.159,-0.218,-0.441,-0.34,-0.362,-0.408,-0.562,-0.059,-0.0156,0.00349,0.0946,-0.0506,0.00685,0.0586,0.224,0.451,0.501,0.519,0.523,0.368,0.476
CS(=O)(=O)CCNCc1ccc(-c2ccc3ncnc(Nc4ccc(OCc5cccc(F)c5)c(Cl)c4)c3c2)o1 [Lapatinib Ditosylate (Tykerb)],0.487,0.486,0.0817,0.081,0.00227,-0.0646,0.0164,0.0506,-0.0238,-0.169,-0.0232,0.00959,-0.0719,-0.295,-0.283,-0.179,-0.183,-0.291,0.108,0.154,0.199,0.225,0.0709,0.127,0.153,0.277,0.649,0.657,0.672,0.674,0.379,0.475
CO[C@H]1C[C@@H]2CC[C@@H](C)[C@@](O)(O2)C(=O)C(=O)N2CCCC[C@H]2C(=O)O[C@H]([C@H](C)C[C@@H]2CC[C@@H](O)[C@H](OC)C2)CC(=O)[C@H](C)/C=C(\C)[C@@H](O)[C@@H](OC)C(=O)[C@H](C)C[C@H](C)/C=C/C=C/C=C/1C [Rapamycin (Sirolimus)],–,–,0.724,0.686,0.609,0.544,0.737,0.722,0.658,0.599,0.777,0.792,0.785,0.748,0.8,0.833,0.827,0.803,0.692,0.666,0.631,0.623,0.703,0.69,0.662,0.657,–,–,–,–,–,–
NC(=O)Nc1cc(-c2cccc(F)c2)sc1C(=O)N[C@H]1CCCNC1,0.178,0.185,0.0534,0.00627,-0.197,-0.0587,0.942,0.955,0.959,0.962,0.0596,0.0145,-0.0537,-0.23,0.0812,0.0623,0.0116,-0.14,-0.0183,0.0423,0.122,0.155,0.964,0.971,0.974,0.978,0.318,0.362,0.396,0.43,0.139,0.161
Cc1c(CCOc2ccc(C(=O)O)cc2)c2cc(Cl)ccc2n1C(c1ccccc1)c1ccccc1,0.419,0.435,0.00805,-0.00114,-0.0847,-0.0955,-0.0489,-0.0693,-0.125,-0.133,-0.14,-0.201,-0.294,-0.473,-0.448,-0.454,-0.564,-0.758,-0.0474,-0.0119,0.00779,0.0213,0.0043,0.0519,0.061,0.147,0.505,0.573,0.594,0.582,0.296,0.41
COc1cc2c(N3CCN(C(=O)Nc4ccc(OC(C)C)cc4)CC3)ncnc2cc1OCCCN1CCCCC1 [Tandutinib (MLN518)],0.407,0.387,-0.0695,-0.0613,-0.013,0.108,-0.0914,-0.0805,-0.0691,-0.0707,-0.157,-0.175,-0.185,-0.222,-0.102,-0.12,-0.163,-0.231,-0.106,-0.0661,-0.0234,0.112,-0.163,-0.112,-0.0614,0.0615,0.419,0.516,0.54,0.542,0.365,0.403
CC[C@@H]1C(=O)N(C)c2cnc(Nc3ccc(C(=O)NC4CCN(C)CC4)cc3OC)nc2N1C1CCCC1,0.969,0.976,0.821,0.844,0.867,0.907,0.953,0.973,0.981,0.984,0.903,0.895,0.9,0.908,0.937,0.955,0.964,0.968,0.814,0.856,0.903,0.941,0.938,0.957,0.97,0.982,0.93,0.959,0.97,0.978,0.918,0.956
CCOC(=O)[C@@H](C)Oc1cccc2c(=O)n(CC(=O)Nc3ccc4c(c3)OCCO4)ccc12,0.427,0.414,-0.0226,-0.00751,0.0431,0.176,-0.114,-0.0578,-0.0945,-0.15,-0.12,-0.131,-0.182,-0.361,0.0368,-0.0449,-0.0731,-0.142,-0.0102,0.0168,0.0306,0.145,-0.139,-0.0327,-0.0266,-0.0505,0.384,0.517,0.542,0.536,0.305,0.424
Cc1cn(-c2cc(NC(=O)c3ccc(C)c(Nc4nccc(-c5cccnc5)n4)c3)cc(C(F)(F)F)c2)cn1 [Nilotinib (AMN-107)],–,–,0.0488,0.0185,-0.0493,-0.187,-0.0166,0.0185,-0.0481,-0.136,-0.0335,-0.0957,-0.159,-0.318,-0.122,-0.118,-0.0918,-0.17,-0.0417,-0.0287,-0.0436,0.0203,-0.141,-0.0418,-0.0875,-0.155,–,–,–,–,–,–
COc1cc2ncnc(Nc3ccc(Oc4ccccc4)cc3)c2cc1OC,0.556,0.521,0.0897,0.0909,0.0445,-0.0326,0.038,0.0615,0.0344,0.0553,0.00348,0.0579,-0.00953,-0.188,-0.0251,0.00379,-0.0229,-0.143,0.0456,0.0896,0.111,0.169,-0.11,0.0137,0.0447,0.175,0.521,0.598,0.605,0.616,0.526,0.567
CCOc1ccc(Cc2cc([C@@H]3O[C@H](CO)[C@@H](O)[C@H](O)[C@H]3O)ccc2Cl)cc1 [Dapagliflozin],0.572,0.572,0.142,0.11,-0.0277,-0.0754,0.0652,0.0655,0.0265,-0.143,0.0261,0.0489,-0.0941,-0.357,-0.159,-0.0453,-0.0994,-0.161,0.0831,0.139,0.185,0.224,0.0836,0.124,0.161,0.282,0.595,0.635,0.644,0.658,0.517,0.574
O=c1oc2c(O)c(O)cc3c(=O)oc4c(O)c(O)cc1c4c23 [Ellagic acid],0.402,0.388,-0.0386,-0.0333,-0.0157,0.0286,-0.0768,-0.0331,-0.0763,-0.143,-0.12,-0.115,-0.166,-0.332,-0.107,-0.127,-0.152,-0.219,-0.0253,-0.00558,0.0162,0.137,-0.104,-0.00651,0.0116,0.067,0.371,0.481,0.517,0.531,0.323,0.399
Nc1nc(OCc2cc(Br)cs2)c2[nH]cnc2n1 [Lomeguatrib],0.488,0.463,-0.115,-0.036,-0.163,-0.244,-0.0214,-0.011,-0.105,-0.195,-0.0122,-0.0435,-0.118,-0.367,-0.0285,-0.0397,-0.0789,-0.154,0.00798,0.0431,0.0314,0.114,-0.0706,0.00418,0.025,0.00957,0.437,0.531,0.544,0.548,0.404,0.479
